Only some compounds are listed: those with a hit (about 2% of all), similar ones and a draw of the others.
PAX8 inh HTS – lowers PAX8-driven luciferase in RMG-I cells. inhibition, % at 12.6 µM. 360,000 tested, 1.2% active. AID 652154. RMG-I TPO-luciferase reporter, SteadyGlo, 24 h;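 active = mean replicate inhibition at least 60% with every replicate also reaching 60%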;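 note: luciferase light reporting Pax8 driven TPO promoter activity; plate controls were median of neutral control wells for no effect and mitoxantrone controls for full effect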
LGR2 antag – blocks bursicon-induced cAMP signaling via Drosophila LGR2; inhibition, % at 9.99 µM; 380,000 tested, 0.35% active; HEK293 LGR2, CRE-luciferase, bursicon-stimulated, 4 h;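 active = drop in luminescence signal, shown as inhibition above about 50% in the replicate tests, limit read from the data, passing the limit was not always enough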;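 note: agonist challenge used bursicon conditioned medium at about half maximal strength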
CF NFkB block – inhibitors of cystic fibrosis induced NF-kB. AID 588850. KKLEB NF-kB-GFP reporter, PAF-induced, GFP fluorescence overnight. inhibition, % at 5 µM. 360,000 tested, 0.86% active;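 active = at least 50% inhibition at 5 µM, scaled per plate between neutral and stimulator controls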;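 note: PAF is a Pseudomonas aeruginosa culture filtrate used as stimulus; plate controls were PAF-stimulated DMSO wells for no effect and unstimulated DMSO wells for full effect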
EWS-Fli block – blocks EWS/Fli oncoprotein-driven transcription; inhibition, % at 12.6 µM; AID 651661; 350,000 tested, 0.67% active; A673 NR0B1-luciferase reporter, viability-normalised;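 active = mean inhibition of at least 50% after viability correction, with every replicate also passing that limit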;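 note: firefly luciferase signal divided by Alamar Blue viability fluorescence both relative to DMSO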
Shn3 3UTR inh – Schnurri-3 reporter inhibition in Clone20 osteoblasts; 360,000 tested, 0.52% active; AID 588674; inhibition, % at 12.5 µM; Clone20 osteoblast Shn3 3'UTR firefly luciferase, 24 h;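 active = mean inhibition of at least 75% with every replicate also reaching 75%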;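 note: 0% = median of neutral control wells and 100% = pilot-screen positive control compound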
KKLEB cytotox – counter-screen for CF NF-kB inhibitors: cytotoxicity. KKLEB CF airway cells viability, ATPlite luminescence, overnight; hits give low values; cells stimulated with P. aeruginosa culture filtrate. activity change (cytotoxicity), % at 5 µM. 360,000 tested, 0.36% active. AID 602141;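 active = corrected activity change at or below -50% at 5 µM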
* hit, by the source's call; u = inconclusive; x = no result given.

SMILES	PAX8 inh HTS	LGR2 antag	CF NFkB block	EWS-Fli block	Shn3 3UTR inh	KKLEB cytotox
CCOc1cc(/C=C/C(=O)Nc2ccc(C(=O)NCCN(CC)CC)cc2)ccc1OCC(C)C	78*	103*	13	55*	37	-34
Cc1ccc(NS(=O)(=O)c2ccc(Cl)c(C(=O)Nc3ccccc3-c3nc4ccccc4[nH]3)c2)cc1C	11	-21	56*	x	18	-26
O=C(CCl)N(Cc1ccccc1)c1ccccc1	108*	15	70*	73*	17	-46
COc1ccc2c3c([nH]c2c1)[C@H](CO)N(C)CC31CN(S(=O)(=O)c2cccc(F)c2)C1	x	-15	x	0	x	x
CC1Cc2ccccc2N1C(=S)NC(=O)c1ccc(Cl)cc1Cl (stereo unspecified)	62*	-6	-2	17	-13	-3
Cc1noc(C)c1S(=O)(=O)N(C)C[C@@H]1OCCCC[C@@H](C)Oc2ccc(NC(=O)Nc3ccc4c(c3)OCO4)cc2C(=O)N([C@@H](C)CO)C[C@H]1C	1	3	x	-3	x	x
Cc1ccc(S(=O)(=O)N2C[C@@H](O)COC[C@H]3O[C@@H](CC(=O)NCCN4CCCCC4)CC[C@@H]32)cc1	-16	-8	x	-2	x	x
CS(=O)(=O)Nc1ccc2c(c1)[C@H]1C[C@@H](CC(=O)NCc3cc(F)ccc3F)O[C@@H](CO)[C@H]1O2	12	11	x	6	x	x
Cc1ccc(CSc2nc3ccncc3[nH]2)cc1	13	u	0	47	20	-70*
C[C@H](CO)N1C[C@H](C)[C@H](CN(C)Cc2ccc(C(F)(F)F)cc2)OCCCC[C@H](C)Oc2ccc(NC(=O)Cc3ccccc3)cc2C1=O	110*	12	x	4	x	x
C[C@@H]1CCCCO[C@@H](CN(C)Cc2ccc(Cl)c(Cl)c2)[C@@H](C)CN([C@H](C)CO)C(=O)c2cc(NC(=O)c3ccccc3)ccc2O1	15	20	x	-16	x	x
COc1ccc(NC(=O)N(C)C[C@H]2OCc3ccccc3-c3c(n(C)c4ccccc34)C(=O)N([C@@H](C)CO)C[C@H]2C)c(OC)c1	33	7	x	6	x	x
CCN(CC)CCNC(=O)c1cc(-c2cccnc2)nc2ccc(S(=O)(=O)N3CCC(C)CC3)cc12	20	6	-2	63*	11	-10
O=C1C=CC(=O)C(CNc2ccc(C(=O)OCc3ccccc3)cc2)=C1	1	9	68*	59*	95*	-20
O=C(C[C@@H]1C[C@@H]2c3cc(NC(=O)NC4CCCC4)ccc3O[C@@H]2[C@H](CO)O1)NCc1cccc(F)c1	2	-2	x	-2	x	x
C[C@H]1CN([C@@H](C)CO)C(=O)c2cccc(NC(=O)c3nc4ccccc4s3)c2O[C@@H]1CN(C)Cc1ccc2c(c1)OCO2	x	7	x	8	x	x
Cc1ccc(-c2nc3n(n2)Cc2ccccc2-3)cc1	x	x	-13	x	-22	-44
FC(F)(F)c1nc(-c2cccs2)ncc1-c1nnnn1-c1ccc(Cl)cc1	x	x	4	x	86*	2
O=C1C(Cl)=C(NCCN2CCCCC2)C(=O)c2ccccc21	x	x	75*	x	95*	-27
Cc1cc(C)c(C)c(S(=O)(=O)N2CCN(c3ccccn3)CC2)c1C	14	1	-8	-6	4	-2
COc1ccc(NC(=O)c2nn(C34CC5CC(CC(C5)C3)C4)cc2[N+](=O)[O-])cc1	128*	4	-8	0	-5	4
Cc1cc(C)c(C)c(S(=O)(=O)N2CCN(c3ncnc4ccccc34)CC2)c1C	53	79*	20	23	86*	3
Cc1noc(C)c1S(=O)(=O)Nc1ccc2c(c1)CC(=O)N([C@H](C)CO)C[C@@H](C)[C@H](CN(C)C(=O)NC1CCCCC1)O2	x	1	x	-5	x	x
Oc1cccc2ccc(Nc3ccccn3)nc12	x	x	60*	x	79	-67*
CCOC(=O)c1ccc(NC(=O)CCS(=O)(=O)Cc2ccccc2)cc1	1	6	-2	x	-6	-9
O=C(Nc1ccc(N2CCOCC2)c(Cl)c1)c1ccc([N+](=O)[O-])o1	71*	-64	74*	14	81	-21
